The nature of test [1]: Validation screen for inhibitors of Lassa infection (AID 463096; calls by dose curve; also: potency is read from the fitted curve at half-maximal effect).
Test [2] is described as follows: Validation screen for small molecules that induce DNA re-replication in MCF 10A normal breast cells (AID 463097). Also: nearly all actives have a fitted effect of over 60% in size. Also: potency is read from the fitted curve at half-maximal effect. The method, boiled down:
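Read-out is Hoechst total nuclear intensity by fluorescence scanning imager, flagging increased high-DNA-content nuclei. Compounds were incubated with MCF 10A cells for 48 hr (37 C, 5% CO2) before 40 min staining.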

The target in test [3] is Ubiquitin carboxyl-terminal hydrolase 2 (Homo sapiens) (UniProt O75604). The test can be described thus: qHTS Validation Assay for Inhibitors of Ubiquitin-specific Protease USP2a Using CHOP2 as the Reporter (AID 463106). In short, it runs like this: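 10nM USP2 core + cpd, 30min RT; add 25nM Ub-CHOP2/25nM substrate; 60min RT; FI 485/531nm. Buffer Tris pH 8.0, CaCl2, BME, CHAPS. Norm. to NEM = 100% inhibition; time-zero read flags fluorescent artifacts.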
Sequence of Ubiquitin carboxyl-terminal hydrolase 2 (Homo sapiens) (O75604 whole entry, looked up): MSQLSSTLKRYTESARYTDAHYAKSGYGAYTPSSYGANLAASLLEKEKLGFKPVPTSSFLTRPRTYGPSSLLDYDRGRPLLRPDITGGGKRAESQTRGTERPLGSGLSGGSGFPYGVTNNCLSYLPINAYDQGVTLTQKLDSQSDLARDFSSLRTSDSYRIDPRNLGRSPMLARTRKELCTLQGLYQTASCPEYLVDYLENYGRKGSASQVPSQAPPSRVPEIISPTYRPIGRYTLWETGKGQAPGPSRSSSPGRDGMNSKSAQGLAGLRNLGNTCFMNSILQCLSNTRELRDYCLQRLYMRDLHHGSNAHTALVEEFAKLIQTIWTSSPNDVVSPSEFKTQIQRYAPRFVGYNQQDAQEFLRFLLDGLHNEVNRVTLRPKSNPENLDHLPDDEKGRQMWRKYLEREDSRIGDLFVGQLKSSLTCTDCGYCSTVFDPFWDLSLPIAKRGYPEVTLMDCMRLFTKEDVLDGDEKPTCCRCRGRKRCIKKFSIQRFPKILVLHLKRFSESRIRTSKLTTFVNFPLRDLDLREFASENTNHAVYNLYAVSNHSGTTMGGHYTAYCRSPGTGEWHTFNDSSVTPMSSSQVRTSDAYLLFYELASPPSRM
For orientation: qHTS replaces the single test concentration by a dilution series.

Test [4] deals with DNA polymerase III PolC-type (Bacillus subtilis (strain 168)) (UniProt P13267). The test can be described thus: qHTS Validation Assay for the Inhibitors of DNA Replication in Gram-Positive Bacteria (AID 485295). Also: potency is read from the fitted curve at half-maximal effect. The method, boiled down: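 Double-stranded DNA product detected by PicoGreen fluorescence after EDTA quench. Compound incubated with B. subtilis holoenzyme (PolC, beta subunit, SSB, primase) before substrate addition; primed replication of M13Gori with dNTPs and NTPs at room temperature; DMSO defines 0% inhibition.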
Sequence of DNA polymerase III PolC-type (Bacillus subtilis (strain 168)) (P13267 whole entry, looked up): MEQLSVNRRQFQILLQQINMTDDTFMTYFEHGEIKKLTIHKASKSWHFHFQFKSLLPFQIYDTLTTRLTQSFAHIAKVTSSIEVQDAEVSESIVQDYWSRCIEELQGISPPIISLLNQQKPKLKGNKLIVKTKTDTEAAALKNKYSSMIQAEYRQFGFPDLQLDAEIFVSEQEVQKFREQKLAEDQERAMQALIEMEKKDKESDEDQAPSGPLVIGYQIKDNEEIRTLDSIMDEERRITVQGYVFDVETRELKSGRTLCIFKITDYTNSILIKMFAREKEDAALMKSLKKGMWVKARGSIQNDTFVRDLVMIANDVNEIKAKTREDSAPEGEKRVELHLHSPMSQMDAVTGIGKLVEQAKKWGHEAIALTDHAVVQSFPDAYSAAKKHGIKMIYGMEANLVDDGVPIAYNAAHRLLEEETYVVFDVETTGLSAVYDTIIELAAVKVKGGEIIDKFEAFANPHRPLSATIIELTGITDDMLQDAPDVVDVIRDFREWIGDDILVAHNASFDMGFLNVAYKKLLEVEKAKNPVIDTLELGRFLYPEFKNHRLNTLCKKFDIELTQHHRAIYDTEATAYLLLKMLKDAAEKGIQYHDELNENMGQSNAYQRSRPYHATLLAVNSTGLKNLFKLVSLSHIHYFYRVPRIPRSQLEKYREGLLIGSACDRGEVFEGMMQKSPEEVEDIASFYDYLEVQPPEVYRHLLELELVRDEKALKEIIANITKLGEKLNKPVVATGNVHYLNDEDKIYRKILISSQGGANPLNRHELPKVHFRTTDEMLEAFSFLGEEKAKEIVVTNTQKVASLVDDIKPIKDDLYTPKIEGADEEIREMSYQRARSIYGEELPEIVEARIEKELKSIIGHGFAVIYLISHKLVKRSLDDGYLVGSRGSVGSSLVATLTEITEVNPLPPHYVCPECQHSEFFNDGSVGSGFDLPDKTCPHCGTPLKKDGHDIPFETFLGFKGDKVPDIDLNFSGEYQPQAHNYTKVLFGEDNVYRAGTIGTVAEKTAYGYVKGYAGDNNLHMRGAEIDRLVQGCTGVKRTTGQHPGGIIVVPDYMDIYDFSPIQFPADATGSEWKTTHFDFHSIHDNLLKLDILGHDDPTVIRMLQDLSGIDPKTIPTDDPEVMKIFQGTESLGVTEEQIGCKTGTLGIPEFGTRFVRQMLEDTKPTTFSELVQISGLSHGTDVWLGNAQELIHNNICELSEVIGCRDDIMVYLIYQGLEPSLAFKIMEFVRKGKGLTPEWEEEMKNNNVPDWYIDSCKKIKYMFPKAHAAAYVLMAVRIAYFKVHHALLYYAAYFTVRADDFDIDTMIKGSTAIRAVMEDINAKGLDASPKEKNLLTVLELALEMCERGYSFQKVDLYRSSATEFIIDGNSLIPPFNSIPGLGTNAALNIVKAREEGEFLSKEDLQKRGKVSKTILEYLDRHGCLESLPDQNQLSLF

Test [5] has as its target Tumor susceptibility gene 101 protein (Homo sapiens) (UniProt Q99816). The test can be described thus: qHTS Validation Assay for Iinhibitors of HIV-1 Budding by Blocking the Interaction of PTAP/TSG101 (AID 485342; calls by dose curve). In short, it runs like this:
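Fluorescence polarization of 50 nM FITC-PTAP peptide bound to 10 uM Tsg101 binding domain was read after 20 min room-temperature incubation with compounds, in 10 mM HEPES pH 7.5, 0.15 M NaCl, 0.01% Tween 20.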

Test [6] in a line: qHTS Validation Assay to Find Inhibitors of Chronic Active B-Cell Receptor Signaling (AID 485345; active = well fitted curve in the direction sought with a large enough effect in the main read-out, with a control signal flat, not every such curve was filed as active). In short, it runs like this: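 Read-out: ratio of filter-corrected green (IkappaBalpha fusion) to red (native) luciferase signal in doxycycline-induced TMD8 cells after 4 h at 37C. Titration spanned 46 uM–3 nM; Data were normalised to basal cells and 10 uM MG-132 wells.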
The target of test [7] is Beta-2 adrenergic receptor (Homo sapiens) (UniProt P07550). The test can be described thus: qHTS validation assay of beta-arrestin-biased ligands of beta2-adrenergic receptor (AID 485366). The method, boiled down: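 Arrestin-recruitment (Tango) reporter: ligand-bound beta2-AR recruits beta-arrestin, releasing tTA, which upregulates luciferase. Titrations of up to 46 microM incubated 18 hr at 37 degrees C before luminescent readout.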
Sequence of Beta-2 adrenergic receptor (Homo sapiens) (P07550 whole entry, looked up): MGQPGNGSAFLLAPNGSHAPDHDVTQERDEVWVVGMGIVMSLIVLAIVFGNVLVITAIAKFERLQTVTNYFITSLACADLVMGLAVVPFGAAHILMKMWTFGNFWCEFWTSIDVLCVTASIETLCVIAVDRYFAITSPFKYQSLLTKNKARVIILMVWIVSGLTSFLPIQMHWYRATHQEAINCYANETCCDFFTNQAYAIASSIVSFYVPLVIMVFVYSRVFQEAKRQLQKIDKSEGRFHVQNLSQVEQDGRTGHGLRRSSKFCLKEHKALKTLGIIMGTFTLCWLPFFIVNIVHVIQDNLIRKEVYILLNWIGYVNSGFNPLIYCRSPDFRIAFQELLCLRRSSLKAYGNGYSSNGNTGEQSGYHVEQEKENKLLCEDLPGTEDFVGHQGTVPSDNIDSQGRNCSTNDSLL

The target in test [8] is ATP-dependent 6-phosphofructokinase (Trypanosoma brucei brucei) (UniProt O15648). Put plainly: qHTS Validation Assay to Find Inhibitors of T. brucei phosphofructokinase (AID 485368). Also: potency is read from the fitted curve at half-maximal effect. In short, it runs like this: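 Steps: substrate mix (0.5 mM F6P, 0.1 mM ATP, MgCl2, TEA pH 8.0); compound; 1.25 nM T. brucei PFK; 45 min RT; ATP depletion 10 min; ADP-to-ATP detection 10 min; luminescence read; curve fitting and classification.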
Sequence of ATP-dependent 6-phosphofructokinase (Trypanosoma brucei brucei) (O15648 whole entry, looked up): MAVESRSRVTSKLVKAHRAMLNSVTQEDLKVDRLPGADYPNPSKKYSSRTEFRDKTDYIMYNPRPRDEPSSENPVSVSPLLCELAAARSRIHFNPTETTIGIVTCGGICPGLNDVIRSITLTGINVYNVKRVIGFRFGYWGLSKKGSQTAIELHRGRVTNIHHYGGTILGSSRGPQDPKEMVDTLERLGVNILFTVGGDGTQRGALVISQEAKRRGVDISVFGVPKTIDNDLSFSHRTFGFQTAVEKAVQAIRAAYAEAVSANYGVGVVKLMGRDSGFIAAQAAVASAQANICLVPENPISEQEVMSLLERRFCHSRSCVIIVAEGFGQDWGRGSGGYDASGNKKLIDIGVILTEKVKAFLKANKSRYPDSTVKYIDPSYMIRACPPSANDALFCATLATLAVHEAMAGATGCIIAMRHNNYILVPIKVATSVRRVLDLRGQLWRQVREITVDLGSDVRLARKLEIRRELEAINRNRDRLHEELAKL

The nature of test [9]: Cytometry Cell-Based qHTS for Inhibitors of the mTORC1 Signaling Pathway in MEF cells (AID 2668). Also: potency is read from the fitted curve at half-maximal effect. In short, it runs like this: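 Phospho-rpS6 (Ser235/236) immunofluorescence over PI signal, scored as % positive cells using thresholds from 7.5 nM rapamycin and DMSO wells, after 24 h compound exposure of WT-Tsc2-rescued Tsc2-/-, p53-/- MEFs. PI cell count recorded for viability.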

Structures are written as SMILES. Results filed as inconclusive are left out. Calls of active or inactive are those of the source. Unless noted, calls follow the shape of the dose curve; as a rule, active = well fitted curve in the direction sought with a large enough effect; inconclusive = small, poorly fitted or top-dose-only effect, or another doubt; inactive = no such curve, though single readings can be large; an effect the other way counts as inactive or inconclusive.

Sequence of Tumor susceptibility gene 101 protein (Homo sapiens) (Q99816 whole entry, looked up, the tested form may be a part): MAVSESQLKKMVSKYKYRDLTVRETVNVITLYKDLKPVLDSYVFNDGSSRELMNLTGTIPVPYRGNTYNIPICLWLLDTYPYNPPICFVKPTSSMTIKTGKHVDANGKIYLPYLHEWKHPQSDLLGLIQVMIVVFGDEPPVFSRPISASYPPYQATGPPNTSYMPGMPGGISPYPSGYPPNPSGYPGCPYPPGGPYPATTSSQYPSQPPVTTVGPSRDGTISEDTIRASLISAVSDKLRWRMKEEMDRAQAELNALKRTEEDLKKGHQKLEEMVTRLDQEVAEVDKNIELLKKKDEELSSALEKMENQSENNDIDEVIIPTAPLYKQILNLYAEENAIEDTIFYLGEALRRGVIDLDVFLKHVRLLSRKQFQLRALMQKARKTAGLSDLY

On to `O=P(O)(O)C(Cl)(Cl)P(=O)(O)O`, for which the Potency result in test [1] and in test [2] was “inactive” throughout.
For `CN(N=O)c1cc(O)ccc1O`, the Potency result in test [1], in test [2], in [3] and in [6] was “inactive” throughout. The Potency in [4] is 23.8 µM (active); in test [8], 7.57 µM (active). In addition, the compound was classed as inactive in test [5] and in test [7].
As to `Clc1cc(I)cc(Cl)c1NC1=NCCN1`, the Potency result in test [9], in test [2], in test [3], in test [4] and in test [6] was “inactive” in each case. Further, the compound was called inactive in test [5] and in test [7].
In the case of `CN1C2CCC1CC(OC(c1ccccc1)c1ccc(Cl)cc1)C2` (stereo not drawn), in [1], the Potency was 8.91 µM (active).
For the compound `Oc1ccc2c3c1O[C@H]1c4[nH]c5ccccc5c4C[C@@]4(O)C(C2)N(CC2CC2)CCC314` (stereo partly drawn), in test [1], the Potency is 11.2 µM (active). In addition, the Potency entry in [2], in test [3] and in test [8] was “inactive” in each case. Besides, the result in test [5] and in [7] was inactive.
For the compound `COc1ccc2c(c1OC)C(=O)OC2C1c2cc3c(cc2CCN1C)OCO3` (stereo not drawn), the Potency entry in [1] and in [2] was “inactive” throughout.
Consider `CC(C)CC(NP(=O)(O)O[C@@H]1O[C@@H](C)[C@H](O)[C@@H](O)[C@H]1O)C(=O)NC(Cc1c[nH]c2ccccc12)C(=O)O` (stereo partly drawn), for which the Potency entry in test [1] and in test [2] was “inactive” throughout.
With `Ic1ccccc1CNC1C2CCN(CC2)C1C(c1ccccc1)c1ccccc1` (stereo not drawn), the Potency in test [9] is 6.56 µM (active); in test [2] it was 17.8 µM (active). Besides, the Potency entry in test [3] and in [8] was “inactive” in each case. The compound was classed as inactive in test [5] and in test [7].
`N#CCCN`: the Potency entry in [9], in test [3], in [6] and in test [8] was “inactive” in each case. The compound was called inactive in [5] and in test [7].
In the case of `N#C/C(=C/c1ccc(O)c(O)c1)C(N)=S`, the Potency result in [9], in test [3] and in test [6] was “inactive” in each case. For the same compound, the compound was called inactive in test [5] and in test [7].
As for `COc1ccc2c(c1)[C@@]13CCCC[C@H]1[C@@H](C2)NCC3`, the Potency entry in test [9], in [2], in test [3] and in test [8] was “inactive” each time. The compound was classed as inactive in [5] and in test [7].
For `CCN(CC)c1ncnc2c1ncn2[C@@H]1O[C@H](COP(=O)(O)OP(=O)(O)C(Br)(Br)P(=O)(O)O)[C@@H](O)[C@H]1O`, the Potency result in test [1] and in [2] was “inactive” each time.
With `C[N+]1(C)CCC(OC(=O)C(c2ccccc2)c2ccccc2)CC1`, the Potency result in [1] and in [2] was “inactive” in each case.
With `C=CCN1CC[C@]23c4c5ccc(O)c4O[C@@H]2/C(=N/N=C2\CC[C@@]4(O)C6Cc7ccc(O)c8c7[C@@]4(CCN6CC=C)[C@@H]2O8)CC[C@@]3(O)C1C5`, the Potency in test [2] was 15.8 µM (active). Besides, the Potency result in test [3], in test [6] and in test [8] was “inactive” throughout. Also, the result in test [5] and in test [7] was inactive.
With `CC(N)[C@H](O)c1ccc(O)c(O)c1` (stereo partly drawn), the Potency entry in [1], in test [2], in [3], in test [4] and in test [6] was “inactive” in each case. For the same compound, the outcome in test [5] and in test [7] was inactive. In [8], the Potency was 5.36 µM (active).
`OC1CCCCC1N1CCC(c2ccccc2)CC1` (stereo not drawn): the Potency result in test [9], in test [2], in test [3], in test [6] and in test [8] was “inactive” throughout. Further, the compound was classed as inactive in test [5] and in test [7].
`CCCN1CCC[C@@H](c2cccc(O)c2)C1`: the Potency result in [9], in test [3], in [4], in test [6] and in test [8] was “inactive” throughout. Further, the compound was classed as inactive in test [5] and in [7].
As to `CN1CC[C@@]2(C)c3cc(O)ccc3N(C)C12` (stereo partly drawn), the Potency entry in test [3], in test [4] and in test [6] was “inactive” throughout. For the same compound, the compound was called inactive in test [5] and in test [7].
Turning to `CCCCCCC(C)(C)c1ccc([C@@H]2C[C@H](O)CC[C@H]2CCCO)c(O)c1`, the Potency entry in test [3], in [6] and in test [8] was “inactive” each time. Further, the call in test [5] and in test [7] was inactive.

(Values after PubChem BioAssay (NCATS).)
